Assay results as given in PubChem BioAssay (EPA / NIEHS).
Calls of active or inactive are those of the source. How the source made its calls: active means hit-call score of the fitted dose curve at least 0.9, where 1 is the maximum; inactive means score below 0.9.

Tests used:
[1] = ATG_GLI_CIS: Attagene CIS-FACTORIAL HepG2 Assay for human Zinc Finger Protein GLI1 (AID 2282945); details: HepG2, Attagene cis-factorial reporter mRNA, GLI element; actives raise or lower the signal
Procedure, shortened: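 Transiently transfected HepG2 cells report endogenous transcription factor activity via cis-element-driven reporter units. After 24 h compound exposure, reporter mRNA was measured by RT-PCR with capillary electrophoresis; bidirectional fitting against DMSO baseline.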

[2] = molecular target: Bile acid receptor (Homo sapiens) (UniProt Q96RI1); assay: ATG_IR1_CIS: Attagene CIS-FACTORIAL HepG2 Assay for human Nuclear Receptor Subfamily 1 Group H Member 4 (NR1H4), IR1 submotif (AID 2282946); details: IR1 reporter transcription, actives raise or lower the signal
Procedure, shortened: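 HepG2 cells transiently transfected with multiple cis-promoter-driven reporter units to measure endogenous transcription factor activity; 24 h exposure. Reporter mRNA read by RT-PCR, FAM labelling, HpaI digestion and capillary electrophoresis. Bidirectional fit versus DMSO.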

[3] = ATG_ISRE_CIS: Attagene CIS-FACTORIAL HepG2 Assay for human Interferon Regulatory Factor 1 (IRF1) binding to an Interferon-Stimulated Response Element (ISRE) (AID 2282948); details: HepG2 ISRE cis-reporter (Attagene), mRNA transcription readout; actives raise or lower the signal
Procedure, shortened: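 Transfected HepG2 (multiple reporter transcription units, cis elements) dosed 24 h. RNA → oligo(dT) RT → PCR → 6-FAM primer extension → HpaI → CE. DMSO = negative control/baseline.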

[4] = ATG_M_32_CIS: Attagene CIS-FACTORIAL HepG2 Assay for M32 Transcription Factor (Internal Marker) (AID 2282949); details: HepG2 Attagene cis-factorial M32 reporter, mRNA; actives raise or lower the signal;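 further: background control marker of the multiplexed CIS panel rather than a real target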
Procedure, shortened: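 Internal background marker read-out: RT-PCR/capillary electrophoresis fluorescence of reporter transcripts from transiently transfected HepG2 cells after 24 h chemical exposure. Activity fitted bidirectionally relative to DMSO negative control.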

[5] = ATG_M_06_CIS: Attagene CIS-FACTORIAL HepG2 Assay for M06 Transcription Factor (Internal Marker) (AID 2282950); details: HepG2 Attagene CIS-FACTORIAL M06 internal marker reporter; actives raise or lower the signal
Procedure, shortened: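 Terse: HepG2, transient MRTU transfection (FuGene 6), 24 h dosing; total RNA, oligo(dT) RT, PCR, FAM label, HpaI cut, capillary electrophoresis; bidirectional fit vs DMSO baseline; background-control endpoint.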

[6] = molecular target: Hypoxia-inducible factor 1-alpha (Homo sapiens) (UniProt Q16665); assay: ATG_HIF1a_CIS: Attagene CIS-FACTORIAL HepG2 Assay for human Hypoxia Inducible Factor 1 (HIF1A) (AID 2282951); details: HepG2 Attagene cis-factorial HIF1a reporter transcription; actives raise or lower the signal
Procedure, shortened: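 HepG2, transient cis-reporter library, 24 h dosing. RNA → RT (oligo dT) → PCR → 6-FAM primer extension → HpaI → CE. Bidirectional curve fit vs DMSO.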

[7] = molecular target: Hepatocyte nuclear factor 6 (Homo sapiens) (UniProt Q9UBC0); assay: ATG_HNF6_CIS: Attagene CIS-FACTORIAL HepG2 Assay for human Hepatocyte Nuclear Factor 6 (HNF6) (AID 2282952); details: HepG2 Attagene cis-factorial HNF6 reporter transcription; actives raise or lower the signal
Procedure, shortened: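 HepG2 cells transiently transfected with cis-element-driven multiple reporter transcription units, dosed 24 h; reporter mRNA quantified by RT-PCR, FAM primer extension, HpaI digestion and capillary electrophoresis; bidirectional fit versus DMSO baseline.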

[8] = ATG_MRE_CIS: Attagene CIS-FACTORIAL HepG2 Assay for human Metal Responsive Element (MRE) (AID 2282954); details: HepG2 MRE cis-reporter transcription, Attagene multiplex; actives raise or lower the signal
Procedure, shortened: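 Fluorescent reporter fragments separated by capillary electrophoresis give mRNA induction for the MRE unit after 24 h treatment of transfected HepG2 cells. Endogenous transcription-factor activity is read; DMSO serves as negative control and baseline.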

[9] = ATG_GRE_CIS: Attagene CIS-FACTORIAL HepG2 Assay for human Glucocorticoid Response Elements (GRE) (AID 2282947); details: HepG2 GRE cis-reporter, Attagene multiplex mRNA; actives raise or lower the signal
Procedure, shortened: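 Endogenous transcription factor activity is read through cis-element reporter constructs transiently transfected into HepG2 cells. After 24 h treatment, labelled RT-PCR products are resolved by capillary electrophoresis; DMSO sets baseline for bidirectional curve fitting.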

[10] = molecular target: Heat shock factor protein 1 (Homo sapiens) (UniProt Q00613); assay: ATG_HSE_CIS: Attagene CIS-FACTORIAL HepG2 Assay for human Heat Shock Transcription Factor 1 (HSE) (AID 2282953); details: HepG2 HSE cis-reporter, Attagene RNA transcription; actives raise or lower the signal
Procedure, shortened: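 Read-out: fluorescence of reporter-specific RT-PCR fragments separated by capillary electrophoresis. HepG2 carrying transfected cis-element reporter units; 24 h dosing; activity fitted in both directions relative to DMSO baseline.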

Measured: AC50

Sequence of Heat shock factor protein 1 (Homo sapiens) (Q00613 whole entry, looked up, the tested form may be a part): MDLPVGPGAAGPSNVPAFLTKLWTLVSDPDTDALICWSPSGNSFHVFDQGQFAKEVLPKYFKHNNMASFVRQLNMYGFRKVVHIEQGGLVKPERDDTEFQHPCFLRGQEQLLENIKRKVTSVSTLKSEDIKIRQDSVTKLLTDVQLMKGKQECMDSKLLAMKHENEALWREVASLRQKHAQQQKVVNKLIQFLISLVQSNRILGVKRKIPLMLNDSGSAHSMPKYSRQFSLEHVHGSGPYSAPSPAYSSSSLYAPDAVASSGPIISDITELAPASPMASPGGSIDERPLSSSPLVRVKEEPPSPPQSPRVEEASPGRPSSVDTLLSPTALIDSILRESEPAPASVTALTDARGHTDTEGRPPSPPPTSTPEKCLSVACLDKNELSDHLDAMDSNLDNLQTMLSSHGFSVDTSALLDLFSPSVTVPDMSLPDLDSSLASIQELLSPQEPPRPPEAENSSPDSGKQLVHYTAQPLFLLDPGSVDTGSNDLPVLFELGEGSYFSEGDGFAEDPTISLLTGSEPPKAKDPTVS
Sequence of Hypoxia-inducible factor 1-alpha (Homo sapiens) (Q16665 whole entry, looked up): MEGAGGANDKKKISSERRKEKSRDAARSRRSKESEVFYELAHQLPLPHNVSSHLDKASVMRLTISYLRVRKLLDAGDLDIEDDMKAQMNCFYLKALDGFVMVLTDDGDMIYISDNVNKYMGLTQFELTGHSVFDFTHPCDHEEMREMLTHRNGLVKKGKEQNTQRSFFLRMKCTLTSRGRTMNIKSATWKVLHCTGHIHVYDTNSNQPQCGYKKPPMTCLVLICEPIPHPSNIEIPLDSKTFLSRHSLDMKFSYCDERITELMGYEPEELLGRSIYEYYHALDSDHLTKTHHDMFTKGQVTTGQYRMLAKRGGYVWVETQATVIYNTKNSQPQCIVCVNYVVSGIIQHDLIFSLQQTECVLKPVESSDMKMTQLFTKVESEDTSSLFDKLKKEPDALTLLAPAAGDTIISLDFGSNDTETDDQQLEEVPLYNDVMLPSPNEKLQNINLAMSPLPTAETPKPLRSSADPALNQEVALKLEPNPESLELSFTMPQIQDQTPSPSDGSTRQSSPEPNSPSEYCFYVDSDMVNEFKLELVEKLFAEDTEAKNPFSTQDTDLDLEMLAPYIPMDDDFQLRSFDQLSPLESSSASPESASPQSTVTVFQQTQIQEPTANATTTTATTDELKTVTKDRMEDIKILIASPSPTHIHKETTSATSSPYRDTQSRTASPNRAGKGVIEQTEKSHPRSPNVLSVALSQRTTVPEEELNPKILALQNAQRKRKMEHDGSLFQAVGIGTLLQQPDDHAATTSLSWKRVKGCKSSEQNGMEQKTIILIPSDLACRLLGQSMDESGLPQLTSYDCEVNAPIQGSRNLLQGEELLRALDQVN
Sequence of Hepatocyte nuclear factor 6 (Homo sapiens) (Q9UBC0 whole entry, looked up): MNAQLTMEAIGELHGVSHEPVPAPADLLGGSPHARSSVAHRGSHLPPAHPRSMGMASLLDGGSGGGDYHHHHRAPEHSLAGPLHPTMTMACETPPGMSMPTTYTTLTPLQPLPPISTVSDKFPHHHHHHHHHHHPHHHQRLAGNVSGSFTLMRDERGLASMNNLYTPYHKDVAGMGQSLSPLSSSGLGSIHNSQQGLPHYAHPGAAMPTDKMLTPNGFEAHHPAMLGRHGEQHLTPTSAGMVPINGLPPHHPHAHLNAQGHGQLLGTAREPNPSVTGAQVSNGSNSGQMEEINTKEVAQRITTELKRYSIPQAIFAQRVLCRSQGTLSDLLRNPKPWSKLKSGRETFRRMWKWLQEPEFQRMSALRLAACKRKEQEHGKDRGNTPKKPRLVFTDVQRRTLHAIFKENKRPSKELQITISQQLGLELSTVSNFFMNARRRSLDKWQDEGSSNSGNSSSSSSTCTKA
Sequence of Bile acid receptor (Homo sapiens) (Q96RI1 whole entry, looked up): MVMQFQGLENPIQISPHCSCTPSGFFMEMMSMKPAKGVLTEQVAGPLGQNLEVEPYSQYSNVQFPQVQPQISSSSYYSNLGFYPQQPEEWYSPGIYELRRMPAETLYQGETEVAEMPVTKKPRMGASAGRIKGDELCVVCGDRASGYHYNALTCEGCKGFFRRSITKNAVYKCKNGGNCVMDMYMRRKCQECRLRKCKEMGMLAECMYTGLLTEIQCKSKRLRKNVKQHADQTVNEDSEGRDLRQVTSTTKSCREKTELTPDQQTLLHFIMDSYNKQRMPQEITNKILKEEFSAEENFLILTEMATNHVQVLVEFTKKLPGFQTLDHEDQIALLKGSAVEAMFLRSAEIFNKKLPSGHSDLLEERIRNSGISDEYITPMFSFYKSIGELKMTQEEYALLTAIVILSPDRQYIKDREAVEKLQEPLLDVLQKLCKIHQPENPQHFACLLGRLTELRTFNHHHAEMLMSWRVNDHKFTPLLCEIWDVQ

c1ccc2sc(SSN3CCOCC3)nc2c1
active: [1] 79.4 µM | [2] 105 µM | [6] 32.2 µM | [8] 123 µM
inactive: [3] | [4] | [5] | [7]

CCCCC1CCC(=O)O1 (stereo not drawn)
inactive: [1] | [9] | [3] | [4] | [5] | [6] | [7] | [10] | [8]

CC(=O)OCC=C(C)C
inactive: [1] | [9] | [3] | [4] | [5] | [6] | [7] | [10] | [8]

CCCCCCCO
inactive: [1] | [9] | [3] | [4] | [5] | [6] | [7] | [10] | [8]

Cc1cccc(C(C)(C)C)c1O
inactive: [1] | [9] | [3] | [4] | [5] | [6] | [7] | [10] | [8]

O=C(C=Cc1ccccc1)OCCc1ccccc1
inactive: [1] | [9] | [4] | [5] | [6] | [7] | [10]
active: [3] 77.6 µM | [8] 40.4 µM

COc1ccc(-c2coc3cc(O)cc(O)c3c2=O)cc1
inactive: [1] | [9] | [3] | [4] | [5] | [6] | [7]
active: [10] 174 µM | [8] 138 µM

CO[Si](C)(C)OC
inactive: [1] | [9] | [3] | [4] | [5] | [6] | [7] | [10] | [8]

C=CC(C)(O)CC/C=C(\C)CC (stereo not drawn)
inactive: [1] | [9] | [3] | [4] | [5] | [6] | [7] | [10] | [8]

O=C(Cl)c1c(Cl)c(Cl)c(C(=O)Cl)c(Cl)c1Cl
inactive: [1] | [9] | [3] | [4] | [5] | [6] | [7] | [10] | [8]

C=CCOC(=O)c1ccc(C(=O)OCC=C)c(C(=O)OCC=C)c1
inactive: [1] | [9] | [3] | [4] | [5] | [6] | [7] | [10] | [8]
